Assay results from PubChem BioAssay (NCI).
The panel holds about 83,000 compounds, 20% with a hit somewhere; the sample as a whole holds those more often.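 Compound tested at a single concentration for 48 hours in 96-well plates; a percent growth value below 10 was scored as active.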 Values without a mark were called inactive. Active and inactive are the calls of the source.

What was measured:
Test in all cases: NCI-60 one-dose screen, 48 h (100 = growth as untreated, 0 = no growth, -100 = all killed)
Settings in all cases: 10 µM
NCI-H23 lung = tested on: NCI-H23 lung
NCI-H226 lung = tested on: NCI-H226 lung
NCI-H460 lung = tested on: NCI-H460 lung
HOP-92 NSCLC = tested on: HOP-92 NSCLC
NCI-H522 lung = tested on: NCI-H522 lung
A549/ATCC NSCLC = tested on: A549/ATCC NSCLC
786-0 renal = tested on: 786-0 renal
COLO 205 colon = tested on: COLO 205 colon
DU-145 prostate = tested on: DU-145 prostate
K-562 leukemia = tested on: K-562 leukemia
MALME-3M melanoma = tested on: MALME-3M melanoma
MDA-MB-231 breast = tested on: MDA-MB-231 breast
RXF 393 renal = tested on: RXF 393 renal
SF-268 CNS = tested on: SF-268 CNS
SF-295 CNS = tested on: SF-295 CNS
SF-539 CNS = tested on: SF-539 CNS
M14 melanoma = tested on: M14 melanoma
UACC-257 melanoma = tested on: UACC-257 melanoma

Compound	growth (NCI-H23 lung)	growth (NCI-H226 lung)	growth (NCI-H460 lung)	growth (HOP-92 NSCLC)	growth (NCI-H522 lung)	growth (A549/ATCC NSCLC)	growth (786-0 renal)	growth (COLO 205 colon)	growth (DU-145 prostate)	growth (K-562 leukemia)	growth (MALME-3M melanoma)	growth (MDA-MB-231 breast)	growth (RXF 393 renal)	growth (SF-268 CNS)	growth (SF-295 CNS)	growth (SF-539 CNS)	growth (M14 melanoma)	growth (UACC-257 melanoma)
Cc1ccc(/C=C/C(=O)C(=O)/C=C/c2ccc(C)cc2)cc1	95.4%	107%	104%	108%	81.7%	86.2%	96.9%	110%	112%	95.2%	96.8%	106%	117%	108%	101%	96.2%	95.2%	–
CCOC(=O)/C(=C(\C)N)C1CC(=O)NC1=O (configuration not stated)	96.3%	97.3%	101%	112%	102%	101%	101%	109%	–	83.6%	111%	112%	102%	108%	101%	105%	97.2%	101%
Cc1cc(O)ccc1C1=NN(c2ccc(S(C)(=O)=O)cc2)C(=O)CC1	32.9%	93.3%	73.1%	92.8%	2.39% (active)	72.2%	84.1%	–	92.2%	20.6%	52.7%	74.8%	81.2%	80.3%	32.1%	73.8%	49.2%	93%
O=C(Nc1cc([N+](=O)[O-])c2[nH]c(=O)c3ccccc3c2c1)C(F)(F)F	81.8%	93.4%	38.4%	112%	77.2%	62%	88.8%	88.5%	97.1%	84.6%	83.7%	88.6%	76.7%	86.7%	80.8%	93.6%	107%	93.4%
COc1ccc(C(c2ccc(OCCN(C)C)cc2)c2cc3ccccc3c3ccccc23)cc1 (configuration not stated)	78.4%	87.5%	-28.6% (active)	63.6%	75%	55%	50.6%	-50.6% (active)	34.2%	-29.9% (active)	-43.4% (active)	17.1%	49.5%	67.3%	58%	66.9%	-72.3% (active)	–
O=c1cn[nH]c2ccc(Br)cc12	97.6%	100%	108%	123%	91.3%	102%	99.6%	109%	105%	95.7%	114%	116%	95.3%	99.9%	107%	95.6%	101%	104%
CCOC(=O)c1cc(C(=O)c2cc(OC)c(OC)c(OC)c2)n2c1ccc1c3cccnc3ccc12	77.4%	82.3%	82.2%	55.5%	22.8%	64%	78.5%	36.6%	89.3%	12.9%	79.3%	69.5%	66.8%	69.9%	63.4%	55.5%	31.6%	73.4%
Cc1ccc(NCCN(C)CC(C)O)c2c(=O)c3ccc(Cl)cc3sc12 (configuration not stated)	65.7%	85.3%	0.284% (active)	34.3%	57.4%	39.6%	47.3%	-78% (active)	59.7%	-61.2% (active)	-24.2% (active)	-16.4% (active)	22.9%	58.4%	82.6%	81.5%	-74.7% (active)	24.7%
OCCn1cccn1	93.1%	99.9%	102%	101%	101%	111%	109%	125%	104%	101%	–	103%	93.8%	100%	108%	98.3%	112%	136%
O=C1OC(C(Cl)(Cl)Cl)OC1C(Cl)(Cl)Cl (configuration not stated)	102%	110%	108%	105%	96.4%	95.6%	114%	107%	101%	91.3%	–	103%	116%	103%	98%	115%	–	92.5%
C/C(=C/CCC(C)[C@@H]1CC[C@]2(C)C3=C(CC[C@@]12C)[C@@]1(C)CCC(=O)C(C)(C)[C@@H]1CC3)C(=O)O (some centres not stated)	-78.3% (active)	-47.3% (active)	-80.7% (active)	-93.3% (active)	-69% (active)	-56.2% (active)	-92% (active)	-91% (active)	-92.3% (active)	-16.1% (active)	-88.9% (active)	-76.8% (active)	-90.2% (active)	-92.2% (active)	-90.5% (active)	-76% (active)	-76.8% (active)	-57.5% (active)
COc1cc(-c2nn(-c3cccc(NC(=O)NCCNC(=O)c4cccc(C(F)(F)F)c4)c3)cc2-c2ccncc2)ccc1Cl	57%	70.8%	18.7%	42.5%	24.4%	31.3%	17.4%	39.7%	48.9%	8.57% (active)	52.6%	41.4%	15.3%	41.8%	6.79% (active)	22.2%	15.3%	51%
COc1ccc(/C=C/c2nnc(/C=C/c3ccc(OC)c(OC)c3)o2)cc1OC	25.4%	63.5%	15.6%	20.4%	9.91% (active)	32%	12.8%	–	49.2%	14.8%	57.1%	17.8%	27.4%	41.9%	12.5%	-11.8% (active)	5.44% (active)	–
COC(=O)C1OC1c1cc([N+](=O)[O-])ccc1OC (configuration not stated)	93%	100%	109%	106%	110%	103%	104%	111%	109%	95.5%	102%	123%	99.8%	102%	100%	98.4%	95%	117%
Cc1c2cnccc2c(C)c2c1oc1ccccc12	56.1%	69.4%	28.4%	113%	69.6%	43%	84.9%	52.3%	54.1%	77.2%	62.7%	111%	71.5%	73.8%	74.9%	96.6%	81.6%	86.8%
COc1ccc(-c2nn(-c3cccc(Cl)c3)cc2/C=C2\NC(=S)N(c3ccc(Cl)cc3)C2=O)cc1	-7.88% (active)	-42.5% (active)	11%	29.3%	-37.7% (active)	18.8%	46.6%	36.9%	21.4%	-12.2% (active)	19.1%	11.8%	-7.45% (active)	38%	–	75.3%	4.39% (active)	1.55% (active)
Cc1cc(NC(=O)c2ccc(C)c(Nc3nccc(-c4cccnc4)n3)c2)cc(-n2cnc(C)c2)c1	67.6%	-17.6% (active)	2.48% (active)	25.3%	59.3%	47.1%	-30% (active)	4.18% (active)	32.3%	-36.2% (active)	–	18.5%	-3.26% (active)	73.3%	-13.4% (active)	21.1%	30.9%	87%
COc1ccccc1-n1c(-c2sc(NC(C)=O)nc2C)n[nH]c1=S	101%	106%	110%	105%	102%	104%	106%	116%	119%	101%	104%	106%	107%	94.9%	83.2%	103%	–	114%
